# Luc counter: counter-screen: inhibitors of Kinase-Glo firefly luciferase; Kinase-Glo luciferase, ATP luminescence, 8 min; Q27757; AID 1379; Potency, µM (doses to about 38.3 µM), for the others: top-dose activity change, negative = inhibition, hits mostly inhibitors; 0.28% of 200,000 active; also: % is scaled to controls: 0 for no effect and ±100 for the full control effect; nearly all actives have a fitted effect of over 60% in size
#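 Inhibition of Kinase-Glo luciferase light generation was assessed at 10 uM ATP in pH 7.2 imidazole buffer, with luminescence measured after eight minutes at ambient temperature.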
# ALDH1A1 block: inhibitors of human aldehyde dehydrogenase 1A1 | Purified ALDH1A1, NADH fluorescence, propionaldehyde substrate | 7.3% of 220,000 active | P00352 | AID 1030 | Potency, µM (series often up to 75.3 µM), inactives show at the top dose activity, negative = inhibition, hits mostly inhibitors; active = well fitted inhibition curve with a large enough effect, not every such curve was filed as active; inconclusive = small, poorly fitted or top-dose-only effect, or another doubt; inactive = no such curve, though single readings can be large or run the other way;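 also: plate controls were no enzyme wells and a reference inhibitor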
# Target sequence (P00352 whole entry, looked up): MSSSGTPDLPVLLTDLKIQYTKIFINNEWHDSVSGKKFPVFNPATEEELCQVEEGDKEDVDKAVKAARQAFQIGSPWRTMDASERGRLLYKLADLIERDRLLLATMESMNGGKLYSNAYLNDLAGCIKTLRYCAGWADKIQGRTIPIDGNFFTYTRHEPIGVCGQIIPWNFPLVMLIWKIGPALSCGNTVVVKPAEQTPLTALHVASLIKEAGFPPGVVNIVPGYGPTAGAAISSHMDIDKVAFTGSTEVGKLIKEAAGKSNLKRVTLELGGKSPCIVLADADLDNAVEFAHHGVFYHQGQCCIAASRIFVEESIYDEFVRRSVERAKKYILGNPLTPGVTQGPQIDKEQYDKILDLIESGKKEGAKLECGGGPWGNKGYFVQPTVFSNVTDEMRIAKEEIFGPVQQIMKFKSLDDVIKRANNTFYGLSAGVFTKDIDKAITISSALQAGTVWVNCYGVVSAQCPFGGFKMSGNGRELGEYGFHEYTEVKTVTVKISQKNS
# HTT ATP protect: Huntington cell model cytoprotection by ATP luminescence | PC12 HTT-Q103 induced, cytoprotection, ATP luminescence, 40 h | Potency, µM (titrated, usually from 56.4 µM), for inactives: cytoprotection (ATP increase), hits mostly activators | 0.14% of 230,000 active | AID 1471; also: % of control where 0% means no effect; nearly all actives have a fitted effect of over 45% in size
#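 Readout: ATPlite luminescence (ATP level). Model: stable PC12, inducible Htt exon1 Q103-GFP. Inducer: tebufenozide, 100 nM final. Compounds: dose series. No G418 in medium.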
# HPGD inh: inhibitors of human 15-hydroxyprostaglandin dehydrogenase (HPGD); Potency, µM, for inactives: top-dose activity change, negative = inhibition, most hits filed as inhibitors; 4.3% of 150,000 active; AID 894; P15428; purified HPGD, NADH fluorescence kinetic, PGE2 substrate; active = well fitted inhibition curve with a large enough effect, not every such curve was filed as active; inconclusive = small, poorly fitted or top-dose-only effect, or another doubt; inactive = no such curve, though single readings can be large or run the other way; also: % is scaled to controls: 0 for no effect and ±100 for the full control effect
#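 20 nM HPGD preincubated 15 min at room temperature with compound in 50 mM Tris-HCl pH 8, 0.01% Tween 20. Started with 1 mM NAD+ and 30 uM prostaglandin E2; NADH fluorescence (360/450 nm) read 5 times over 30-s intervals, last minus first.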
# HttQ103 aggreg: reduces HttQ103-GFP aggregates in PC12 cells. PC12 HttQ103-GFP aggregates, Acumen cytometry, 40 h. Potency, µM (highest dose often 46.1 µM), without a hit: at the highest dose activity change, negative = inhibition, hits mostly inhibitors. 1.1% of 220,000 active. AID 1688; also: % is scaled to controls: 0 for no effect and ±100 for the full control effect; nearly all actives have a fitted effect of over 60% in size
#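 Aggregates are detected as GFP objects 1–25 µm with signal 6 STDEV over background in lysates of induced PC12 cells. These carry Huntingtin exon 1 with 103 glutamines fused to GFP under an ecdysone promoter; compounds titrated.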
# Lamin A splicing: modulators of lamin A splicing; HeLa LMNA splicing GFP/RFP minigene ratio, 48 h; Potency, µM (top dose mostly 46.1 µM), inactives show at the highest dose ratio change, negative = inhibition, hits mostly inhibitors; 0.01% of 200,000 active; AID 1487; active = well fitted inhibition curve with a large enough effect in the signal ratio, with a control signal flat, not every such curve was filed as active; inconclusive = small, poorly fitted or top-dose-only effect, or effect the other way, or a change in a side signal; the % refers to the signal ratio; also: % is scaled to controls: 0 for no effect and ±100 for the full control effect
#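 S3 HeLa cells stably expressing lamin A-EGFP splicing minigene plus DsRed2, 600 cells/well, 48 h compound exposure at 37C. Laser-scanning cytometry; analysed as GFP (500-530 nm)/RFP (575-640 nm) total intensity ratio; 0.5% DMSO vehicle.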
# The depositor's hits bear a star; u = inconclusive; x = no result shown; [ ] = another dose, or the depositor's remark. Compounds with a hit are over-represented: about 9% of the library has one in this group of screens. Unless noted, calls follow the shape of the dose curve; as a rule, active = well fitted curve in the direction sought with a large enough effect; inconclusive = small, poorly fitted or top-dose-only effect, or another doubt; inactive = no such curve, though single readings can be large; an effect the other way counts as inactive or inconclusive. Potency is read from the fitted curve at half-maximal effect.
SMILES,Luc counter,ALDH1A1 block,HTT ATP protect,HPGD inh,HttQ103 aggreg,Lamin A splicing
Cc1cccc(-c2nc3ccccc3c(=O)n2NC(=S)N(C)C)c1,-2.6%,8.91µM*,9.5%[10 µM],15.8µM*,16.9%,-3.8%
CCSc1nnc(NC(=O)c2cccc(OCc3c(C)noc3C)c2)s1,-2.2%,u,-19.1%[10 µM],25.1µM*,-17.1%,u
CCCSc1nc(C)c(-c2csc(C(C#N)=C3CCCC3)n2)cc1C#N,-3.3%,22.4µM*,15.4%,-29.1%,u,u
O=C1C=CC(=O)N1CCCCCCN1C(=O)C=CC1=O,1.5%,0.224µM*,-87.7%[10 µM],2.24µM*,5.01µM*,u
CC(C)C1NC(=S)N(Cc2ccccc2)C1=O (configuration not stated),-4.4%,u,-20.8%,-2.4%,1.7%,7.9%
Cc1ccc(NC(=O)c2noc(C(C)C)c2[N+](=O)[O-])cc1,-1.1%,10µM*,-7.0%,x,10.5%,14.8%[46 µM]
COc1ccc(COC(=O)c2ccc(N3CCCC3=O)cc2)cc1F,-2.4%,-7.5%,-4.0%,14.1µM*,-6.3%,u
COc1ccc(CC2(CO)CCN(S(=O)(=O)c3sccc3C)CC2)cc1,-1.0%,8.91µM*,16.4%[10 µM],x,10.6%[9.22 µM],x
COc1ccc(C2C(C(=O)c3ccco3)=C(O)C(=O)N2c2nnc(C)s2)cc1 (configuration not stated),0.9%,-13.3%,-7.4%[10 µM],x,1.3%[9.22 µM],x
O=C(O)c1ccc(NC(CSCc2ccccc2F)C(=O)O)c([N+](=O)[O-])c1 (configuration not stated),2.9%,7.94µM*,x,-16.9%,-1.2%,-2.5%
COc1ccc(/C=C/C(=O)c2ccccc2)cc1COc1ccc(F)cc1,-1.7%,1.1%,-9.7%,-15.3%,-4.6%,13.1%
Fc1ccccc1Cn1nnc2c(NCc3ccccn3)ncnc21,0.0%,u,1.7%,-20.8%,-20.5%,-3.5%
O=C(NCc1cccnc1)c1ccc(-c2cc(Cl)ccc2Cl)o1,4.7%,7.08µM*,-10.5%[10 µM],x,8.1%[9.22 µM],x
Cc1ccccc1NCC(=O)c1ccc(Br)cc1,8.7%,5.0%,-3.1%,-15.6%,15.9%,u
COc1ccc(-n2c3c(cc(C(=O)NNc4ccccc4C)c2=O)C(=O)CC(C)(C)C3)cc1,1.3%,20µM*,-8.5%,x,-24.3%,3.1%[9.22 µM]
Cc1cccc(/C(N)=N/OC(=O)COc2ccc(Cl)cc2)c1,-4.4%,10.9%,-11.4%,x,21.3%,-2.5%[46 µM]
O=C(CCl)NCCCCCCCCCNC(=O)CCl,1.2%,0.178µM*,7.8%[10 µM],-10.4%,3.1%[9.22 µM],-1.0%
COCCNc1nnc(SCC(=O)NNC(=O)c2ccccc2)s1,-2.6%,7.6%,-8.2%,x,0.3%,x
COc1ccc(-c2cc(=O)c3ccccc3n2C)cc1,-3.2%,10.2%,30.5%[10 µM],-21.2%,-30.1%,2.1%
CCOC(=O)C1=C(C)NC2(O)c3ccccc3C(=O)C12O (configuration not stated),-2.6%,u,-1.7%,-14.9%,-2.6%,12.7%
COc1cccc(C(=O)NC(=S)Nn2cnnc2)c1OC,1.5%,7.94µM*,-7.8%,x,-11.8%,-9.5%[46 µM]
CCC(C)(C)C1CCC(=NNS(=O)(=O)c2ccc(C)c([N+](=O)[O-])c2)CC1 (configuration not stated),-2.0%,7.94µM*,-1.4%[10 µM],-3.4%,1.5%,-6.4%
CCOC(=O)N1CCc2c(sc3ncn(C)c(=O)c23)C1,x,x,13.3%[10 µM],x,5.7%[9.22 µM],x
O=C(c1cc2c(s1)CCCC2)N1CCN(c2ccccc2)CC1,x,22.4µM*,-13.4%,x,-0.7%,x
Cc1ccc(NC(=S)N2CCCN(Cc3ccc(F)cc3)C2)c(C)c1,0.4%,2.3%,3.5%,x,9.5%,x
